PubChem BioAssay AID624138 (Broad Institute, 2012)
The whole screen tested about 17,000 compounds, of which about 35 (0.2%) were called active.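 Rule for the calls: active = compounds whose four printed spots each show fluorescence over background unusually high for their array block, chance value under 7%; inactive = the rest.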 The sample as a whole holds a higher share of actives than the screen did.

The compounds below were run against Signal transducer and activator of transcription 3 (Homo sapiens) (UniProt P40763) (assay: small molecules binding His-tagged STAT3 – biochemical, small molecule microarray, single point, set 2, primary screen (AID 624138)). Details: anti-His fluorescence.
Sequence of Signal transducer and activator of transcription 3 (Homo sapiens) (P40763 whole entry, looked up): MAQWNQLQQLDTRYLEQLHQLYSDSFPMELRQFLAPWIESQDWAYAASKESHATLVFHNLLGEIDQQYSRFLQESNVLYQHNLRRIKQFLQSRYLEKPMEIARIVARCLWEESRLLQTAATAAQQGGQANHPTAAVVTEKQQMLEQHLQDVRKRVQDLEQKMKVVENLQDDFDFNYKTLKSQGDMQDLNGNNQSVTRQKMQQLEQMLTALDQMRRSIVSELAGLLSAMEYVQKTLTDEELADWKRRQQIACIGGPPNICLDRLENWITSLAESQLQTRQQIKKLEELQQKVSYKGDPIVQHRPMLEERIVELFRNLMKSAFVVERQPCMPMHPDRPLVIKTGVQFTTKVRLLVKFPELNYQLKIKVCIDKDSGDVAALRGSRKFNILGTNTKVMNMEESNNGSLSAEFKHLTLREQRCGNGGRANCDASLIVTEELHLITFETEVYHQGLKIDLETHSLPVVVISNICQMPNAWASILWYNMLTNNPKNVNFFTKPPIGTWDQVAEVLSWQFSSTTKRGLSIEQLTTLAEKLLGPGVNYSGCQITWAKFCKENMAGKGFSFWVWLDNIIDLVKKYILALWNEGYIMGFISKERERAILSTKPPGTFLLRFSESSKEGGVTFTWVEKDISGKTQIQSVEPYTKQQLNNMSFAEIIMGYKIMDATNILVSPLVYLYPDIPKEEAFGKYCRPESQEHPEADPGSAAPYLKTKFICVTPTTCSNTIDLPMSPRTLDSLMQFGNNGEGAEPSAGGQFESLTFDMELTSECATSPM

| Structure (SMILES) | outcome |
| --- | --- |
| C[C@@H]1CN([C@H](C)CO)C(=O)c2cccc(NC(=O)Nc3cccc4ccccc34)c2O[C@@H]1CN(C)C(=O)Nc1cccc2ccccc12 | inactive |
| C[C@H]1CCCCO[C@@H](CN(C)C(=O)c2ccccc2)[C@@H](C)CN([C@@H](C)CO)C(=O)c2cc(NS(=O)(=O)c3cccs3)ccc2O1 | inactive |
| C[C@@H]1CCCCO[C@@H](CN(C)Cc2ccc(Cl)c(Cl)c2)[C@@H](C)CN([C@@H](C)CO)C(=O)c2cc(NS(C)(=O)=O)ccc2O1 | inactive |
| C[C@@H]1CN([C@@H](C)CO)C(=O)c2cc(NS(C)(=O)=O)ccc2O[C@@H]1CN(C)C(=O)Nc1ccc(F)cc1 | inactive |
| C[C@H](CO)N1C[C@H](C)[C@@H](CN(C)Cc2ccncc2)Oc2ccc(NC(=O)Nc3ccccc3)cc2C1=O | inactive |
| C[C@@H]1CCCCO[C@@H](CN(C)Cc2ccccc2)[C@H](C)CN([C@H](C)CO)C(=O)c2cc(NS(=O)(=O)c3cccs3)ccc2O1 | inactive |
| COC(=O)CCCCCCC(=O)Nc1ccc(C2OC(CSc3nc(-c4ccccc4)c(-c4ccccc4)o3)CC(c3ccc([N+](=O)[O-])cc3)O2)cc1 (centres undefined) | inactive |
| C[C@H](CO)N1C[C@H](C)[C@H](CN(C)C(=O)Nc2ccccc2)Oc2ccc(NC(=O)CCN3CCOCC3)cc2CC1=O | inactive |
| Oc1ccc(-c2c(-c3ccccc3)nn3c(C(F)(F)F)cc(C(F)(F)F)nc23)cc1 | inactive |
| COc1ccc(OC)c(NC(=O)c2cnn(-c3ccccc3Cl)c2NC(=O)c2ccco2)c1 | inactive |
| Cc1noc(C)c1NC(=O)N(C)C[C@@H]1OCCCC[C@@H](C)Oc2ccc(NC(=O)C3CCCCC3)cc2C(=O)N([C@H](C)CO)C[C@@H]1C | inactive |
| CC[C@@H]1Cc2cc(O)ccc2C2=C1c1ccc(O)cc1C[C@H]2CC | inactive |
| CCO[C@@H]1OC(C(=O)N2CCOCC2)=C[C@H](C)[C@H]1CCCO | inactive |
| C[C@@H]1CCCCO[C@@H](CN(C)C)[C@@H](C)CN([C@H](C)CO)C(=O)c2cc(NC(=O)c3ccncc3)ccc2O1 | inactive |
| C=C1CCCC(C)(C(=O)OC)C1CC/C(C)=C/CCC1=CC(=O)OC1 (centres undefined) | inactive |
| COc1ccc(NC(=O)Nc2ccc3c(c2)C(=O)N([C@@H](C)CO)C[C@@H](C)[C@H](CN(C)S(=O)(=O)c2cccs2)O3)cc1 | inactive |
| O=C(c1cc2ccccc2oc1=O)N(Cc1ccc(F)cc1)Cc1ccco1 | inactive |
| C[C@@H]1CCCCO[C@H](CN(C)C(=O)Nc2ccc3c(c2)OCO3)[C@@H](C)CN([C@@H](C)CO)C(=O)c2cc(NC(=O)CCC(F)(F)F)ccc2O1 | inactive |
| C[C@@H]1CCCCO[C@@H](CN(C)Cc2ccncc2)[C@@H](C)CN([C@@H](C)CO)C(=O)c2cc(NC(=O)Nc3ccc(F)cc3)ccc2O1 | inactive |
| CC(C)C(NS(=O)(=O)c1ccc(-c2ccc(Br)cc2)cc1)C(=O)O (centres undefined) | inactive |
| Cc1noc(C)c1NC(=O)Nc1ccc2c(c1)C(=O)N([C@@H](C)CO)C[C@H](C)[C@@H](CN(C)C(=O)C1CCCCC1)OCCCC[C@@H](C)O2 | inactive |
| CCOC(=O)c1sc(NC(=S)Nc2ccc3c(c2)OCCO3)c(C(=O)OCC)c1C | inactive |
| C[C@@H]1CCCCO[C@H](CN(C)C(=O)CCC(F)(F)F)[C@H](C)CN([C@H](C)CO)C(=O)c2cc(NS(C)(=O)=O)ccc2O1 | inactive |
| C[C@@H]1CN([C@H](C)CO)C(=O)Cc2cc(NC(=O)CCCN(C)C)ccc2O[C@@H]1CN(C)S(=O)(=O)c1cccs1 | inactive |
| COc1ccc(CCNc2nc(C)cc(C)n2)cc1OC | inactive |

| Structure (SMILES) | outcome |
| --- | --- |
| C[C@@H]1CN([C@@H](C)CO)C(=O)CCCn2nncc2CO[C@@H]1CN(C)Cc1ccccc1 | inactive |
| CC(C)NC(=O)N(C)C[C@H]1OCCCC[C@@H](C)Oc2ccc(NC(=O)Nc3cccc4ccccc34)cc2C(=O)N([C@H](C)CO)C[C@@H]1C | inactive |
| O=[N+]([O-])c1ccc(NCCNS(=O)(=O)c2ccc(Br)cc2)c(C(F)(F)F)c1 | inactive |
| CCN(CCCCOC(=O)c1ccc(OC)c(OC)c1)C(C)Cc1ccc(OC)cc1 (centres undefined) | inactive |
| CCCN(C)C[C@@H]1Oc2ncc(C#Cc3ccccc3)cc2C(=O)N([C@H](C)CO)C[C@@H]1C | inactive |
| C=CCn1c(SCc2nc3ccccc3[nH]2)nnc1-c1ccccc1 | inactive |
| C[C@H](CO)N1C[C@H](C)[C@H](CN(C)C(=O)CCC(F)(F)F)OCCCC[C@H](C)Oc2ccc(NS(C)(=O)=O)cc2C1=O | active |
| C[C@@H]1CCCCO[C@@H](CN(C)C(=O)NC2CCCCC2)[C@H](C)CN([C@H](C)CO)C(=O)c2cc(NS(=O)(=O)c3ccc(Cl)cc3)ccc2O1 | inactive |
| CCOC(=O)c1c(CN2CCOCC2)nc2c3ccccc3ccn12 | inactive |
| C=CCNC(=O)[C@H]1[C@@H]2C(=O)O[C@@H](c3ccccc3)[C@@H](c3ccccc3)N2[C@@H](c2ccccc2OCCO)[C@]12C(=O)N(C(=O)OCCOC)c1ccc(C#Cc3ccc(OC)cc3)cc12 | inactive |
| C[C@H](CO)N1C[C@H](C)[C@H](CN(C)C(=O)NC2CCCCC2)Oc2c(NC(=O)c3nc4ccccc4s3)cccc2C1=O | inactive |
| C[C@H]1CN([C@@H](C)CO)C(=O)c2cc(NS(=O)(=O)c3cn(C)cn3)ccc2O[C@H]1CN(C)CC1CCCCC1 | inactive |
| C[C@@H]1CCCCO[C@H](CN(C)Cc2ccccc2)[C@H](C)CN([C@@H](C)CO)C(=O)c2cc(NS(=O)(=O)c3ccccc3)ccc2O1 | inactive |
| COc1ccc(CN(C)C[C@H]2Oc3c(NC(=O)c4ccncc4)cccc3C(=O)N([C@H](C)CO)C[C@@H]2C)cc1 | inactive |
| C[C@H]1CN([C@@H](C)CO)C(=O)c2cc(N(C)C)ccc2O[C@@H]1CN(C)Cc1ccccc1 | inactive |
| C[C@@H]1CN([C@H](C)CO)C(=O)c2cc(NC(=O)Nc3ccccc3)ccc2O[C@@H](C)CCCCO[C@@H]1CN(C)S(=O)(=O)c1ccc(F)cc1 | inactive |
| COc1cc(O)cc(C)c1C(=O)OC1C(CO)OC(n2ccc(=O)[nH]c2=O)C1OC(C)=O (centres undefined) | inactive |
| CNC[C@@H]1Oc2ccc(NC(=O)CCC(F)(F)F)cc2C(=O)N([C@@H](C)CO)C[C@@H]1C | inactive |
| C[C@H](CO)N1C[C@H](C)[C@@H](CN(C)S(=O)(=O)c2cn(C)cn2)Oc2ccc(NS(=O)(=O)c3cn(C)cn3)cc2C1=O | inactive |
| OC(COc1ccc2ccccc2c1)Cn1cncn1 (centres undefined) | inactive |
| C[C@@H]1CN([C@H](C)CO)C(=O)Cc2cc(NC(=O)NC3CCCCC3)ccc2O[C@H]1CN(C)S(=O)(=O)c1ccc(Cl)cc1 | inactive |
| Cc1ccc(-n2c(SCC(=O)c3ccccc3)nnc2-c2ccncc2)cc1C | inactive |
| COc1ccc(S(=O)(=O)N(C)C[C@H]2Oc3c(NC(=O)NC4CCCCC4)cccc3C(=O)N([C@@H](C)CO)C[C@@H]2C)cc1 | inactive |
| C[C@@H]1CN([C@H](C)CO)C(=O)c2cccc(NC(=O)c3ccncc3)c2O[C@@H]1CN(C)S(=O)(=O)c1cn(C)cn1 | inactive |
| COc1ccc(C#Cc2ccc3c(c2)[C@]2(C(=O)N3)[C@H](c3ccccc3OCCO)N3[C@H](c4ccccc4)[C@H](c4ccccc4)OC(=O)[C@H]3[C@@H]2C(=O)N2CCCCCCC2)cc1 | inactive |

| Structure (SMILES) | outcome |
| --- | --- |
| O=C(CCc1nc(-c2ccccc2Cl)no1)Nc1ccc(Cl)c(Cl)c1 | inactive |
| CCOC(=O)c1ccc(COC(=O)c2cc(=O)[nH]c3ccccc23)o1 | inactive |
| O=c1c(-c2ccc(O[C@@H]3O[C@H](CO)[C@@H](O)[C@H](O)[C@H]3O)cc2)coc2c([C@@H]3O[C@H](CO)[C@@H](O)[C@H](O)[C@H]3O)c(O)cc(O)c12 | inactive |
| COCCCNC(=O)C(=O)c1cn(C)c2ccccc12 | inactive |
| C[C@H](CO)N1C[C@H](C)[C@@H](CN(C)S(=O)(=O)c2cccs2)Oc2ccc(NC(=O)Nc3cccc4ccccc34)cc2CC1=O | inactive |
| COc1ccc(NC(=O)Nc2nn(Cc3ccc(Cl)cc3Cl)cc2Br)cc1OC | inactive |
| CO[C@H]1C(=O)c2c(O)c(CC=C(C)C)c(O)c(CC=C(C)C)c2O[C@@H]1c1ccc(O)cc1 | inactive |
| O=C(Nc1cccc(OCC(=O)N2CCOCC2)c1)C1CCCCC1 | inactive |
| C[C@@H]1CN([C@H](C)CO)C(=O)CCCn2cc(nn2)CO[C@@H]1CN(C)C(=O)Nc1ccc2c(c1)OCO2 | inactive |
| CC(=O)OC[C@H]1O[C@@H](Oc2c(-c3ccc(O)c(O)c3)oc3cc(O)cc(O)c3c2=O)[C@H](O)[C@@H](O)[C@@H]1O | inactive |
| O=C(C1=C[C@H](C2CC2)C[C@H](OCc2ccc(CO)cc2)O1)N1CCN(Cc2ccccc2)CC1 | inactive |
| C[C@H](CO)N1C[C@H](C)[C@H](CN(C)C)Oc2c(NS(=O)(=O)c3ccc(Cl)cc3)cccc2C1=O | inactive |
| COC(=O)C(C)N(C(=O)c1ccccc1[N+](=O)[O-])c1c(C)cccc1C (centres undefined) | inactive |
| COc1cccc(-c2cc(C(F)(F)F)n3nc(C(=O)NCc4ccccn4)cc3n2)c1 | inactive |
| COc1ccc(S(=O)(=O)Nc2ccc3c(c2)C(=O)N([C@H](C)CO)C[C@@H](C)[C@@H](CN(C)Cc2ccccc2)O3)cc1 | inactive |
| C[C@@H]1CCCCO[C@@H](CN(C)C(=O)Cc2ccccc2)[C@H](C)CN([C@@H](C)CO)C(=O)c2cc(NC(=O)Nc3ccc(F)cc3)ccc2O1 | inactive |
| CC(C)(C)c1ccc(OCC(=O)Nc2cccc(NC(=O)c3ccccc3)c2)cc1 | inactive |
| Cc1ccc(-n2c(SCC(=O)Nc3ccc(F)c(F)c3)nnc2-c2ccccn2)cc1 | inactive |
| C[C@@H]1CN([C@@H](C)CO)C(=O)c2cc(NC(=O)Nc3ccc4c(c3)OCO4)ccc2O[C@@H]1CN(C)C(=O)Nc1ccc2c(c1)OCO2 | inactive |
| O=[N+]([O-])c1ccccc1/C=C/CN1CCC(O)CC1 | inactive |
| Cc1nnc(SCc2cc(=O)[nH]c(N3CCN(Cc4ccccc4)CC3)n2)s1 | inactive |
| Cc1ccc(N(C(=O)COc2ccccc2[N+](=O)[O-])C2C=CS(=O)(=O)C2)cc1 (centres undefined) | inactive |
| CCc1cc2c(=O)n(-c3ccccc3)c(SCC(=O)O)nc2s1 | inactive |
| C[C@@H]1CN([C@H](C)CO)C(=O)c2cc(NC(=O)Nc3ccc4c(c3)OCO4)ccc2O[C@@H]1CN(C)Cc1ccc(C(F)(F)F)cc1 | inactive |
